In the library only some 6.8% were active in any assay of this set; here they are far more common.
T cruzi growth-1 – T. cruzi proliferation inhibition | actives 5.9% (n = 77,000) | T. cruzi beta-gal in NIH3T3, GalScreen luminescence, 90 h | inhibition, % at 8.34 µM | AID 624255;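 active = mean inhibition above about 93%, with at least 55% of replicates each passing it, limit read from the data, passing the limit was not always enough; inconclusive = only one of those two conditions holds; inactive = neither condition holds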
C diff HTS – C. difficile growth inhibition | Clostridium difficile clinical isolate growth, OD600, 24 h; stronger effect = lower value | growth activity, negative = inhibition, % at 16 µg/mL (by protocol) | actives 0.25% (n = 86,000) | AID 1259249;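 active = mean growth activity at or below -80% and every replicate also at or below -80%; inconclusive = mean at or below -80% but some replicate above -80%; inactive = mean growth activity above -80%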
Pf Dd2 inh – blocks growth of Plasmodium falciparum Dd2 parasites; P. falciparum Dd2 growth, SYBR Green, 72 h; stronger effect = lower value; activity change, % at 10 µM; actives 2.3% (n = 94,000); AID 1159554; in the data active = activity change below about -80%; inconclusive = no clear call, values can overlap the other calls
T cruzi growth-2 – inhibitors of T. cruzi proliferation | shares compounds with T cruzi growth-1 | T. cruzi beta-gal in NIH3T3, GalScreen luminescence, 90 h | inhibition, % at 8.35 µM | actives 72% (n = 5,600) | AID 651739;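 active = mean replicate inhibition above about 95% and at least 55% of replicates individually reaching it, limit read from the data; inconclusive = only one of the two criteria is met; inactive = neither criterion is met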
T cruzi growth-3 – Trypanosoma cruzi proliferation inhibition; shares compounds with T cruzi growth-1; T. cruzi beta-gal in NIH3T3, GalScreen luminescence, 90 h; inhibition, % at 2.09 µM; actives 21% (n = 5,600);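 active = mean inhibition above about 95%, with at least 55% of replicates also reaching it, limit read from the data; inconclusive = meets just one of the two conditions; inactive = meets neither condition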
3T3 cytotox – kills mouse NIH/3T3 fibroblasts. shares compounds with T cruzi growth-1. NIH/3T3 viability, CellTiter-Glo ATP luminescence, 90 h. cytotoxicity (signal decrease), % at 8.35 µM. actives 14% (n = 5,600). AID 651742;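 active = mean signal decrease across replicates above about 35% based on untreated-well scatter, with enough replicates individually passing, limit read from the data; inconclusive = no rule stated though some were filed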
NIH3T3 tox 2 – cytotoxicity in mouse NIH/3T3 fibroblasts. AID 651744. actives 56% (n = 5,600). inhibition, % at 24.9 µM. shares compounds with T cruzi growth-1. NIH/3T3 viability, CellTiter-Glo ATP luminescence, 90 h;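 active = mean loss of cell viability signal at or above a set limit, and enough replicates individually reaching it; inconclusive = meets only the mean limit or only the replicate share; inactive = meets neither condition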
Hits are given with their value; 0 = inactive; ? = inconclusive; - = not tested or not shown.

SMILES | T cruzi growth-1 | C diff HTS | Pf Dd2 inh | T cruzi growth-2 | T cruzi growth-3 | 3T3 cytotox | NIH3T3 tox 2
O=C(C[C@@H]1CC[C@H]2[C@@H](COC[C@H](O)CN2S(=O)(=O)c2ccc(F)cc2)O1)NCC1CCCCC1 | 0 | 0 | - | - | - | - | -
COc1ccccc1-c1cnc2c(c1)C(=O)N([C@@H](C)CO)C[C@H](C)[C@H](CN(C)Cc1ccc(F)cc1)O2 | - | 0 | 0 | - | - | - | -
C[C@@H]1CN([C@H](C)CO)S(=O)(=O)c2ccc(C#CC3CC3)cc2O[C@@H]1CN(C)C(=O)Nc1cc(F)ccc1F | 105 | - | 0 | 109 | 0 | 0 | 0
C[C@@H]1CCCCO[C@@H](CN(C)Cc2ccc(C(=O)Nc3ccccc3N)cc2)[C@@H](C)CN([C@H](C)CO)C(=O)c2cc(NC(=O)Nc3ccccc3)ccc2O1 | 0 | - | 0 | - | - | - | -
O=C(NC1CCC1)[C@H]1[C@H](CO)[C@H]2Cn3c(ccc(/C=C/c4ccccc4)c3=O)[C@H]2N1Cc1cncnc1 | 0 | 0 | - | - | - | - | -
CO[C@H]1CN(C)C(=O)c2ccc(NC(=O)NC(C)C)cc2OC[C@@H](C)N(Cc2ccccn2)C[C@H]1C | 109 | - | 0 | 0 | 0 | 0 | 0
O=C(c1ccc(F)cc1)N1CCCCN2[C@H](CO)[C@@H](c3ccc(-c4ccc(F)cc4)cc3)[C@@H]2C1 | 100 | 0 | 0 | 99 | 103 | 0 | 104
C[C@@H]1CN([C@@H](C)CO)C(=O)c2ccccc2-c2ccccc2CO[C@@H]1CN(C)Cc1ccccc1C(F)(F)F | - | 0 | 0 | - | - | - | -
Cc1ccc(S(=O)(=O)Nc2ccc3c(c2)C(=O)N([C@H](C)CO)C[C@@H](C)[C@H](CN(C)S(=O)(=O)c2ccccc2)OCCCC[C@H](C)O3)cc1 | 104.7 | 0 | 0 | 107.6 | 0 | 0 | 0
C[C@@H]1CN([C@@H](C)CO)C(=O)c2cc(NC(=O)Cc3ccccc3)ccc2O[C@@H](C)CCCCO[C@@H]1CN(C)S(=O)(=O)c1ccccc1 | - | - | 0 | - | - | - | -
C[C@@H]1CN([C@H](C)CO)S(=O)(=O)c2ccc(C#CCN(C)C)cc2O[C@@H]1CN(C)Cc1ccncc1 | 0 | 0 | 0 | - | - | - | -
CCc1cnc(N2[C@H](C#N)[C@H](c3ccc(C4=CCCC4)cc3)[C@H]2CO)s1 | 0 | 0 | 0 | - | - | - | -
C[C@@H]1CN([C@H](C)CO)S(=O)(=O)c2ccc(-c3ccc(F)cc3)cc2O[C@@H]1CN(C)C(=O)Nc1ccccc1F | 110 | 0 | 0 | 110 | 0 | 0 | 37
Cc1ccccc1S(=O)(=O)N1CC[C@@H]2[C@@H](CO)Nc3ccc(-c4ccccc4)cc3[C@@H]21 | 0 | 0 | 0 | - | - | - | -
CN1[C@H](C(=O)NCc2ccccc2F)[C@@H](CO)[C@@H]2Cn3c(ccc(C4=CCCC4)c3=O)[C@@H]21 | 0 | 0 | - | - | - | - | -
CO[C@H]1CN(C)C(=O)c2cc(NC(=O)c3nc4ccccc4s3)ccc2OC[C@H](C)N(Cc2ccncc2)C[C@H]1C | 0 | 0 | - | - | - | - | -
CN(C)C(=O)C[C@H]1C[C@H]2c3cc(NC(=O)Nc4ccc(F)cc4)ccc3O[C@H]2[C@@H](CO)O1 | 0 | 0 | 0 | - | - | - | -
C[C@@H]1CCCCO[C@H](CN(C)Cc2ccc(C(=O)O)cc2)[C@H](C)CN([C@@H](C)CO)C(=O)c2cc(NC(=O)C3CCCCC3)ccc2O1 | 0 | 0 | 0 | - | - | - | -
CO[C@H]1CN(C)C(=O)c2cc(NC(=O)Nc3ccccc3Cl)ccc2OC[C@@H](C)NC[C@H]1C | 0 | - | 0 | - | - | - | -
C[C@@H]1CN([C@@H](C)CO)C(=O)c2cc(NC(=O)Cc3ccccc3)ccc2O[C@@H](C)CCCCO[C@H]1CN(C)CC1CCCCC1 | 116 | 0 | 0 | 109 | 0 | 0 | 58
COc1ccc(S(=O)(=O)Nc2ccc3c(c2)C(=O)N([C@H](C)CO)C[C@@H](C)[C@@H](CN(C)S(=O)(=O)c2ccc(Cl)cc2)OCCCC[C@H](C)O3)cc1 | 99 | 0 | 0 | 102 | ? | 0 | 0
Cc1ccc(S(=O)(=O)N2C[C@@H]3O[C@@H](CNS(=O)(=O)c4ccccc4C)CC[C@@H]32)cc1 | - | 0 | 0 | - | - | - | -
C[C@@H]1CN([C@@H](C)CO)C(=O)c2cc(C#CC3CCCCC3)cnc2O[C@H]1CN(C)S(C)(=O)=O | 0 | 0 | 0 | - | - | - | -
C[C@H](NC(=O)C[C@@H]1CC[C@@H](NC(=O)Nc2ccc3c(c2)OCO3)[C@H](CO)O1)c1ccccc1 | 0 | - | 0 | - | - | - | -
C[C@H]1CN([C@@H](C)CO)S(=O)(=O)c2ccc(C3=CCCCC3)cc2O[C@@H]1CN(C)C(=O)C1CCC1 | 0 | 0 | 0 | - | - | - | -
SMILES | T cruzi growth-1 | C diff HTS | Pf Dd2 inh | T cruzi growth-2 | T cruzi growth-3 | 3T3 cytotox | NIH3T3 tox 2
O=C([C@H]1[C@H](CO)[C@H]2Cn3c(cccc3=O)[C@@H]1N2Cc1cccc(Cl)c1)N1CCCCC1 | 0 | 0 | 0 | - | - | - | -
C[C@@H]1CN([C@@H](C)CO)C(=O)c2cccc(NC(=O)CCCCCC(=O)Nc3ccccc3N)c2O[C@@H]1CN(C)S(=O)(=O)c1ccc(Cl)cc1 | 97.6 | 0 | -92.8 | 103.2 | 0 | 0 | 0
CCCN1[C@H](C(=O)N[C@@H](C)c2ccccc2)[C@@H](CO)[C@@H]2Cn3c(ccc(-c4cccc(F)c4)c3=O)[C@@H]21 | 107.7 | 0 | - | 96.6 | 0 | 0 | 67.8
CCCNC(=O)N1[C@H](CO)[C@@H](c2ccc(C3=CCCCC3)cc2)[C@@H]1C#N | 105 | 0 | 0 | 0 | 0 | 0 | 0
CCCNC(=O)Nc1ccc2c(c1)C(=O)N(C)[C@@H]1CC[C@@H](CC(=O)NC)O[C@@H]1CO2 | 0 | 0 | 0 | - | - | - | -
CO[C@@H]1CN(C)C(=O)c2cc(NC(=O)CC(F)(F)F)ccc2OC[C@@H](C)N(S(=O)(=O)c2cn(C)cn2)C[C@@H]1C | - | - | 0 | - | - | - | -
CCN(C[C@H]1N[C@@H](CO)[C@@H]1c1ccc(C2=CCCC2)cc1)C(=O)c1ccncc1 | 105.1 | 0 | 0 | 98.0 | 0 | 0 | 55.0
CCCC#Cc1ccc2c(c1)O[C@H](CN(C)C(=O)Nc1ccc(OC)cc1)[C@H](C)CN([C@@H](C)CO)S2(=O)=O | 0 | 0 | 0 | - | - | - | -
COc1cccc(-c2ccc3c(c2)[C@@H]2[C@@H](CCN2C(=O)NC2CCCCC2)[C@H](CO)N3C)c1 | - | 0 | 0 | - | - | - | -
O=S(=O)(c1cccs1)N1CCCCN2[C@H](CO)[C@H](c3ccc(C4=CCCC4)cc3)[C@H]2C1 | 0 | 0 | 0 | - | - | - | -
COc1ccc2c3c([nH]c2c1)[C@H](CO)N(Cc1cccnc1)CC31CN(C(=O)CN(C)C)C1 | - | 0 | 0 | - | - | - | -
COCC(=O)Nc1ccc2c(c1)OC[C@@H](C)N(Cc1cc(F)ccc1F)C[C@@H](C)[C@@H](OC)CN(C)C2=O | 0 | - | 0 | - | - | - | -
CCC(=O)NC[C@H]1[C@@H](c2ccc(C3=CCCC3)cc2)[C@@H](CO)N1C(C)=O | 0 | 0 | 0 | - | - | - | -
Cc1ccc(S(=O)(=O)N2C[C@H](O)COC[C@@H]3O[C@H](CC(=O)NCc4ccc(Cl)c(Cl)c4)CC[C@H]32)cc1 | 0 | - | 0 | - | - | - | -
COc1ccc2c3c(n(C)c2c1)[C@@H](CO)N(C(=O)C1CCOCC1)CC31CCN(C(=O)Nc2cccc(F)c2)CC1 | - | 0 | 0 | - | - | - | -

Screening results: PubChem, Broad Institute
